Test results published in PubChem BioAssay.
Active and inactive are the calls of the source. Unless noted, how the calls were made is not given here.

How the values were obtained:
[1] = anti-His antibody binders, primary screen, artefact control for SMM control protein annotation, biochemical, small-molecule microarray, 635 nm fluorescence (AID 1128); conditions: anti-His Alexa647 antibody binding, higher = more signal;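 further: score merges feature fluorescence with signal-to-noise for each printed compound spot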
[2] = tested on: Human papillomavirus type 1a E7 protein (residues 1-88); assay: HPV1a E7 small-molecule binders, primary screen, biochemical, small-molecule microarray, residues 1-88, 635 nm (AID 1129); conditions: small-molecule microarray binding, fluorescence 635 nm; higher = more signal
[3] = biological target: Focal adhesion kinase 1 (Homo sapiens) (UniProt Q05397); assay: small-molecule microarray binders of FAK, primary screen, biochemical, 635/667 nm fluorescence, BSA, DTT (AID 1130); conditions: PTK2 binding, 635 nm fluorescence, higher = more signal;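 further: composite of spot emission at 667 nm and signal to noise over triplicate slides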
Chain of Focal adhesion kinase 1 (Homo sapiens) (Q05397 whole entry, looked up): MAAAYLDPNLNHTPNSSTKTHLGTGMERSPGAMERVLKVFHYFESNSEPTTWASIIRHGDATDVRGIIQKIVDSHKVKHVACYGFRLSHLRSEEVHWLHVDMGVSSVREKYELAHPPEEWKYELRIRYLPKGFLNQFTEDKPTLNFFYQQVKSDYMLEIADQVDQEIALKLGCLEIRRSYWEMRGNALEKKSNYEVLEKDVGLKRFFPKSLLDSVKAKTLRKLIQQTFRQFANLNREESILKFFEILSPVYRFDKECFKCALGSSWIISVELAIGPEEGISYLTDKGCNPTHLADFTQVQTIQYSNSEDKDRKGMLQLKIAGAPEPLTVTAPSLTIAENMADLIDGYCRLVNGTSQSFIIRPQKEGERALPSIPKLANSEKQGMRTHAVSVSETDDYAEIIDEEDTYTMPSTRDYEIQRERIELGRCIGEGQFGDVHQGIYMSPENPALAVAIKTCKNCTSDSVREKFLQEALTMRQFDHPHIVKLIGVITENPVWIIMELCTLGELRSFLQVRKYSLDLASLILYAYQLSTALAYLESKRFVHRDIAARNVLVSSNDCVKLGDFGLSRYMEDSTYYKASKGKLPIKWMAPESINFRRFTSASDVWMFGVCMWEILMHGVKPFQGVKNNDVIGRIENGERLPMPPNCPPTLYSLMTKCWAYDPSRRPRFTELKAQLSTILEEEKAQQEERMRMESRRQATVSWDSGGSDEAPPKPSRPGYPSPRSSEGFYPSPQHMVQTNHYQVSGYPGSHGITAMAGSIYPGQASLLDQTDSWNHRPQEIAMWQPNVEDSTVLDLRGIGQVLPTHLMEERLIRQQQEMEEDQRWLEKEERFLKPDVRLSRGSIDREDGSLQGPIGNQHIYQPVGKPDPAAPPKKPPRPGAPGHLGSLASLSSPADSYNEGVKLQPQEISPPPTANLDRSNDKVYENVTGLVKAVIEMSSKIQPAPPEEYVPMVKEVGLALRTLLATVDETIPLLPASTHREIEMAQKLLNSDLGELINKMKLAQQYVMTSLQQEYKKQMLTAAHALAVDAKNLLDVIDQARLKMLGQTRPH

[4] = tested on: Fibrinogen (Alexa647-labelled); assay: fibrinogen binders on compound microarrays, profiling panel, artefact control for SMM control-protein annotation, biochemical, small-molecule microarray, 635/667 nm fluorescence (AID 1131); conditions: fibrinogen-A647 binding fluorescence, higher = more signal;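 further: z-score merges 667 nm fluorescence with per-spot signal-to-noise over triplicate slides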
[5] = biological target: Follistatin (Homo sapiens) (UniProt P19883); assay: follistatin binders on small-molecule microarrays, primary screen, biochemical, small-molecule microarray, 635/667 nm fluorescence (AID 1132); conditions: FST binding, 635 nm fluorescence, higher = more signal
Chain of Follistatin (Homo sapiens) (P19883 whole entry, looked up): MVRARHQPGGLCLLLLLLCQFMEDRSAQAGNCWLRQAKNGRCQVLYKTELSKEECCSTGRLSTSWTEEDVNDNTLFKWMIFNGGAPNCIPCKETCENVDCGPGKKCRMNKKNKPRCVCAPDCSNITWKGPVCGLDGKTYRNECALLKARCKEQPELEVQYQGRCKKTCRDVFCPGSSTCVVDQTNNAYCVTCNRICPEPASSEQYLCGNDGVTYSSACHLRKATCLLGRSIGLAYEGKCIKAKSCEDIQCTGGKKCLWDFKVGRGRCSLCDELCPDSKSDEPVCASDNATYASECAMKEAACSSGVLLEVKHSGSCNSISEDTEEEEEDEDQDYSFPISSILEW

[6] = biological target: Fibroblast growth factor 2 (Homo sapiens) (UniProt P09038); assay: FGF2 binders on small-molecule microarrays, primary screen, biochemical, small-molecule microarray, 635/667 nm fluorescence (AID 1133); conditions: small-molecule microarray binding, FGF2, fluorescence 635/667; higher = more signal
Chain of Fibroblast growth factor 2 (Homo sapiens) (P09038 whole entry, looked up): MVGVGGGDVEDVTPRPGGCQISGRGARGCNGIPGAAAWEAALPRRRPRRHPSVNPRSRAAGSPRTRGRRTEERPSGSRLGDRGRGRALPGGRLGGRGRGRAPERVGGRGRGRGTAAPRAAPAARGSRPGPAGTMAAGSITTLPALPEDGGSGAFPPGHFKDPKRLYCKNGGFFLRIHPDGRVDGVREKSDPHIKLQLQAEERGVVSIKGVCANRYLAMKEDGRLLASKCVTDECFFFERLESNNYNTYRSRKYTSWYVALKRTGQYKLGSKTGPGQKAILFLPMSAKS

[7] = mitochondrial membrane potential change in A549 cells, profiling panel, cell-based, JC-1 fluorescence, basal, 24 h, 100 nL (AID 1138); conditions: higher = more signal;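 further: A549 lung adenocarcinoma cells under basal conditions with no added stimulus; test concentration not given here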
Lefty1 = Lefty1 binders on small-molecule microarrays, primary screen, biochemical, small-molecule microarray, 635/667 nm fluorescence (AID 1139); conditions: small-molecule microarray binding, fluorescence 635/667; higher = more signal
[8] = tested on: wheat germ agglutinin (Triticum aestivum), Alexa647-labelled; assay: wheat germ agglutinin binders on compound microarrays, profiling panel, artefact control for SMM control-protein annotation, biochemical, small-molecule microarray, 635/667 nm fluorescence (AID 1140); conditions: WGA-A647 binding, 635 nm fluorescence, higher = more signal;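 further: score merges 667 nm feature emission with signal to noise over triplicate slides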
[9] = biological target: Luciferin 4-monooxygenase (Photinus pyralis) (UniProt P08659); assay: firefly luciferase enzyme inhibitors, primary screen, biochemical, luminescence, purified enzyme, 2006 set (AID 1141); conditions: SteadyGlo luminescence, 30 min, higher = more signal, called active from +8 up or from −8 down;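 further: cell-free assay with purified firefly luciferase at 100 ng per well in PBS; test concentration not given here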
Chain of Luciferin 4-monooxygenase (Photinus pyralis) (P08659 whole entry, looked up): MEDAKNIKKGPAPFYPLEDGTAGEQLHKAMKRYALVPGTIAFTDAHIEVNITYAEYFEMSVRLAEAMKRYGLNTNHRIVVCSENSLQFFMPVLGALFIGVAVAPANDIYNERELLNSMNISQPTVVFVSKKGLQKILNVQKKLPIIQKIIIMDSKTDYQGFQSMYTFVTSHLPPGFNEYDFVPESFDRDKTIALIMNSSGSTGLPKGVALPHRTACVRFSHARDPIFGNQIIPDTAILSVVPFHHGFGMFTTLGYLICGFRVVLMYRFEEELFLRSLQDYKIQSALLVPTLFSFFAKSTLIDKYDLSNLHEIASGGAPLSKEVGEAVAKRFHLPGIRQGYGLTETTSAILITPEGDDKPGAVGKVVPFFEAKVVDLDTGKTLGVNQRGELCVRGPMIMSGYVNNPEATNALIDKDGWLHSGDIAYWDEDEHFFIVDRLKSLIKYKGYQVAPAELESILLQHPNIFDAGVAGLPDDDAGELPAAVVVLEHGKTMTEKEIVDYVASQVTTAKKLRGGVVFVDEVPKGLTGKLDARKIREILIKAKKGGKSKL

[10] = tested on: Wnt5a (protein binding on small-molecule microarray); assay: Wnt5a binders on small-molecule microarray, primary screen, biophysical, 635/667 nm fluorescence (AID 1142); conditions: 635 nm fluorescence, higher = more signal;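 further: fluorescence read at 667 nm with signal to noise per printed feature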
[11] = cell viability in Huh7 cells, primary screen, cytotoxicity control for HCV replication inhibitor project, CellTiter-Glo luminescence, basal, 48 h (AID 1143); conditions: Huh7 HCV replicon, higher = more signal, called active from +8 up or from −8 down;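 further: Huh7 hepatoma cells carrying a hepatitis C replication reporter with no stimulus; test concentration not given here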
[12] = P. aeruginosa biofilm formation inhibitors, primary screen, PAO1 strain, BacTiter-Glo luminescence, LB-PBS (AID 1144); conditions: 12 h, higher = more signal
[13] = CREB reporter modulators without forskolin, primary screen, cell-based, PC12, CRE-LacZ reporter, unstimulated (AID 1145); conditions: no forskolin, luminescence, 4.5 h, higher = more signal, called active from +8 up or from −8 down
[14] = CREB reporter modulators under forskolin, primary screen, cell-based, PC12, CRE-LacZ reporter, forskolin-stimulated (AID 1146); conditions: luminescence, 4.5 h, higher = more signal, called active from +8 up or from −8 down;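 further: PC12 cells with 6xCRE LacZ reporter stimulated by forskolin 10 µM; beta-galactosidase reporter signal reflecting CREB driven transcription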
[15] = biological target: Streptavidin (Streptomyces avidinii) (UniProt P22629); assay: streptavidin binders on small-molecule microarray, primary screen, artefact control for SMM compound annotation, biophysical, 635/667 nm fluorescence (AID 1147); conditions: streptavidin binding, higher = more signal;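 further: signal reflects streptavidin binding to arrayed compounds as a control protein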
Chain of Streptavidin (Streptomyces avidinii) (P22629 whole entry, looked up): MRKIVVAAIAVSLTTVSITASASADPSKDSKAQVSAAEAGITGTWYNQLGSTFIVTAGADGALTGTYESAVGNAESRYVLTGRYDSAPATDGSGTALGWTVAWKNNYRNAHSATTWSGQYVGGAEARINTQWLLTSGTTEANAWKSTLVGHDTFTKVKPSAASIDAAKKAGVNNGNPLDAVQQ

[16] = small-molecule binders of probe aInhba, primary screen, biochemical, small-molecule microarray, 635/667 nm fluorescence (AID 1148); conditions: higher = more signal;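 further: score merges 667nm spot fluorescence with signal-to-noise for antibody binding to printed compounds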
Torsin-1A (Homo sapiens) [17] = biological target: Torsin-1A (Homo sapiens) (UniProt O14656); assay: torsin A binders from cell lysate, primary screen, small-molecule microarray, wild-type, 635/667 nm (AID 1149); conditions: COS7 hTOR1A-WT lysate, 635 nm fluorescence, higher = more signal
Chain of Torsin-1A (Homo sapiens) (O14656 whole entry, looked up): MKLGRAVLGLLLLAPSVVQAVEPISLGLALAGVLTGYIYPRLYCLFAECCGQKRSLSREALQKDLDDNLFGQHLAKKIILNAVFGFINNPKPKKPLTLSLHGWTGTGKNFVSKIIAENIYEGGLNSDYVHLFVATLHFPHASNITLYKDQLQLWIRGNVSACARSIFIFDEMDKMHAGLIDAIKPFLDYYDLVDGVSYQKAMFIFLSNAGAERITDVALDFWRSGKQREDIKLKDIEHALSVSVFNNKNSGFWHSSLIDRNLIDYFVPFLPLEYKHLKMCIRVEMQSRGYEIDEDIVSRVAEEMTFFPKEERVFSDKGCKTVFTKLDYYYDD

Torsin-1A (Homo sapiens) [18] = biological target: Torsin-1A (Homo sapiens) (UniProt O14656); assay: small-molecule binders of mutant TOR1A in lysate, primary screen, cell lysate, small-molecule microarray, COS7 lysate, 635/667 nm fluorescence (AID 1150); conditions: COS7 hTOR1A mutant lysate, 635 nm fluorescence, higher = more signal;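 further: score pools 667 nm emission and signal to noise measuring lysate protein binding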
[19] = tested on: Sonic hedgehog protein (Shh); assay: small-molecule binders of Shh protein, primary screen, biochemical, small-molecule microarray, 635/667 nm fluorescence (AID 1151); conditions: small-molecule microarray binding, 635 nm fluorescence; higher = more signal;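 further: Shh protein binding to compounds spotted on small-molecule microarray slides; score combines spot fluorescence intensity with signal-to-noise across triplicate slides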

SMILES | composite z-score [1] | composite z-score [2] | composite z-score [3] | composite z-score [4] | composite z-score [5] | composite z-score [6] | z-score [7] | composite z-score (Lefty1) | composite z-score [8] | z-score [9] | composite z-score [10] | z-score [11] | z-score [12] | z-score [13] | z-score [14] | composite z-score [15] | composite z-score [16] | composite z-score (Torsin-1A (Homo sapiens) [17]) | composite z-score (Torsin-1A (Homo sapiens) [18]) | composite z-score [19]
CC(C)(C)OC(=O)CC[C@]1(C(=O)NCc2ccccc2)N=C(c2ccc(OCCCO)cc2)O[C@H]1c1ccccc1CN=[N+]=[N-] | 2 | 1.23 | -0.221 | 0.985 | 1.48 | 1.75 | 2.45 | 1.33 | 0.571 | -2.11 (inactive) | 1.3 | -3.05 (inactive) | -0.368 (inactive) | 0.344 (inactive) | -0.156 (inactive) | 1.2 | 0.138 | 0.245 | 0.895 | 1.36
CCCCN1CC=CC23O[C@@H]4/C=C\CCC(C)OC(=O)C4[C@H]2C(=O)N(C(CO)C(C)C)[C@@H]3C1=O (stereo not given in full) | -0.0545 | -0.205 | -0.35 | -0.188 | 0.508 | 0.149 | -0.0444 | 0.774 | -0.0541 | 0.323 (inactive) | -0.0931 | 0.415 (inactive) | 0.524 (inactive) | -0.895 (inactive) | -0.651 (inactive) | -0.271 | -0.128 | 0.624 | 0.517 | 1.42
C[N+](C)(C)CCCCCCNC(=O)[C@H]1C[C@H]2C(=O)NCC(=O)N2[C@H]1c1ccc(O)cc1 | 2.46 | 0.996 | -0.0037 | 0.211 | 1.37 | 1.67 | -1 | 1.59 | 0.195 | 0.836 (inactive) | 0.119 | -0.274 (inactive) | 0.0567 (inactive) | -1.35 (inactive) | 0.444 (inactive) | -0.337 | -0.354 | 0.261 | 0.349 | 2.09
COC(=O)[C@@]1(Cc2ccc(OC)cc2)[C@H]2c3cc(C(=O)N(C)C)n(C[C@H](O)CO)c3C[C@H]2CN1C(=O)c1ccccc1 | 0.396 | 1.2 | 1.17 | 0.904 | 0.291 | -1.16 | 0.193 | -0.908 | 1.34 | 0.543 (inactive) | 0.533 | -2.58 (inactive) | -0.0273 (inactive) | 0.39 (inactive) | 1.33 (inactive) | 1.41 | 0.116 | 0.219 | 1.16 | -0.753
CC(C)C[C@@H]1NC(=O)[C@@H]2C[C@H](C(=O)NCCCCCN)[C@H](c3ccc(O)cc3)N2C1=O | 0.854 | 1.15 | 0.269 | 0.761 | 1.43 | 1.66 | -0.188 | 1.3 | 0.899 | -0.348 (inactive) | 0.329 | -0.079 (inactive) | -0.422 (inactive) | 0.411 (inactive) | 0.437 (inactive) | 1.01 | -0.171 | 0.457 | 0.465 | 2.04
CN(C)C(=O)[C@@]1(CCS(=O)(=O)c2ccccc2)N=C(c2ccc(OCCCO)cc2)O[C@H]1c1ccccc1 | 2.36 | 1.23 | 0.365 | 0.983 | 1.02 | -0.663 | 0.635 | -0.502 | 1.18 | -0.525 (inactive) | 0.543 | -3.07 (inactive) | 1.02 (inactive) | 0.652 (inactive) | -0.481 (inactive) | 0.926 | 0.0155 | 1.05 | 0.548 | -1.01
C=CCNC(=O)[C@@H]1[C@H]2C(=O)O[C@H](c3ccccc3)[C@H](c3ccccc3)N2[C@H](c2ccc(O)cc2)[C@@]12C(=O)N(C(=O)OCCOC)c1ccc(C#CC3(O)CCCCCC3)cc12 | -0.461 | -1.32 | -0.365 | -2.02 | -1.01 | -1.93 | 0.426 | -0.624 | -0.556 | 0.779 (inactive) | -1.3 | -1.16 (inactive) | -0.53 (inactive) | -1.28 (inactive) | 0.142 (inactive) | -1.23 | -0.204 | -1.68 | -1.47 | -0.382
[N-]=[N+]=NCc1ccccc1C[C@]1(C(N)=O)N=C(c2ccc(OCCCO)cc2)O[C@H]1c1ccccc1 | 0.409 | 1.21 | 0.196 | 0.496 | 1.31 | -0.653 | 0.658 | -0.625 | 1.14 | 0.856 (inactive) | 0.0841 | -3.8 (inactive) | -1.02 (inactive) | 0.101 (inactive) | 0.0159 (inactive) | 0.363 | 0.0227 | 0.851 | 0.885 | -1.23
[N-]=[N+]=NCc1ccccc1[C@H]1OC(c2ccc(OCCCO)cc2)=N[C@@]1(CCS(=O)(=O)c1ccccc1)C(=O)N1CCCCC1 | 2.98 | 1.23 | 1.12 | 1.02 | 1.1 | 0.227 | -1.16 | 0.53 | 1.44 | -0.844 (inactive) | 0.526 | -1.56 (inactive) | -0.705 (inactive) | 0.0219 (inactive) | -0.709 (inactive) | 1.72 | 0.211 | 0.827 | 1.28 | 0.155
Cc1ccc(S[C@]2(C(=O)O)CC(=O)N(Cc3cc(C(F)(F)F)cc(C(F)(F)F)c3)[C@@H]2c2ccc(CO)cc2)cc1 | -1.45 | -0.889 | -0.194 | -0.84 | -1.22 | -0.897 | -0.389 | -1.66 | -1.31 | -0.0278 (inactive) | -0.256 | 0.0756 (inactive) | -0.00769 (inactive) | 0.621 (inactive) | 0.573 (inactive) | -0.882 | -0.128 | -0.272 | -0.62 | -1.26
